# Legend:
# Assay in all cases: PBM; 200 nM protein, PBS
# Conditions in all cases: dsDNA, one strand shown
# NKX2-5 [1] = target: NKX2-5 (Homo sapiens, UniProt P52952 125-210, R139K)
# NKX2-5 [2] = target: NKX2-5 (Homo sapiens, UniProt P52952 125-210)
# HOXD13 [3] = target: HOXD13 (Homo sapiens, UniProt P35453 263-343, T313R)
# HOXD13 [4] = target: HOXD13 (Homo sapiens, UniProt P35453 263-343)
# HOXD13 [5] = target: HOXD13 (Homo sapiens, UniProt P35453 263-343, T313A)
# NKX3-2 [6] = target: NKX3-2 (Homo sapiens, UniProt P78367 192-278, P234S)
# NKX3-2 [7] = target: NKX3-2 (Homo sapiens, UniProt P78367 192-278)
# NKX3-2 (Homo sapiens, UniProt P78367 192-278), sequence (P78367 192-278): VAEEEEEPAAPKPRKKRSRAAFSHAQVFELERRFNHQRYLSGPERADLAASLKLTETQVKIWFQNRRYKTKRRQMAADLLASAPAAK
# HOXD13 (Homo sapiens, UniProt P35453 263-343, T313A), sequence (P35453 263-343 T313A): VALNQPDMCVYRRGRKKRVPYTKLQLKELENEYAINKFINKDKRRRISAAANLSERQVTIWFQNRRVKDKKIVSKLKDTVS
# HOXD13 (Homo sapiens, UniProt P35453 263-343), sequence (P35453 263-343): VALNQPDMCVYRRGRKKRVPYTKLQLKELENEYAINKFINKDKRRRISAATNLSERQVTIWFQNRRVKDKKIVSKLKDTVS
# NKX2-5 (Homo sapiens, UniProt P52952 125-210), sequence (P52952 125-210): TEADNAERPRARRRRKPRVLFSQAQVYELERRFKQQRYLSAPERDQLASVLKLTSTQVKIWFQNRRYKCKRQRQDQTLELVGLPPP
# NKX2-5 (Homo sapiens, UniProt P52952 125-210, R139K), sequence (P52952 125-210 R139K): as the sequence (P52952 125-210) above, with R15K counted along it
# HOXD13 (Homo sapiens, UniProt P35453 263-343, T313R), sequence (P35453 263-343 T313R): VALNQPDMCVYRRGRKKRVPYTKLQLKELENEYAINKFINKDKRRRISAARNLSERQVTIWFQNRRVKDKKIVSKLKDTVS
# NKX3-2 (Homo sapiens, UniProt P78367 192-278, P234S), sequence (P78367 192-278 P234S): as the sequence (P78367 192-278) above, with P43S counted along it
sequence,measurement,setting,value
CGGGTGGC,binding signal,NKX2-5 [1],"8.45 upbm affinity estimate (log intensity, higher = more binding, comparable within an allelic series)"
same,binding signal,NKX2-5 [2],"8.57 upbm affinity estimate (log intensity, higher = more binding, comparable within an allelic series)"
CCTGGGCA,binding signal,NKX2-5 [1],"8.92 upbm affinity estimate (log intensity, higher = more binding, comparable within an allelic series)"
same,binding signal,NKX2-5 [2],"9.12 upbm affinity estimate (log intensity, higher = more binding, comparable within an allelic series)"
AGGCGAGC,binding signal,NKX2-5 [1],"9.02 upbm affinity estimate (log intensity, higher = more binding, comparable within an allelic series)"
same,binding signal,NKX2-5 [2],"8.95 upbm affinity estimate (log intensity, higher = more binding, comparable within an allelic series)"
GCAAAGTA,binding signal,NKX2-5 [1],"10.7 upbm affinity estimate (log intensity, higher = more binding, comparable within an allelic series)"
same,binding signal,NKX2-5 [2],"10.8 upbm affinity estimate (log intensity, higher = more binding, comparable within an allelic series)"
CTGCCGCC,binding signal,NKX2-5 [1],"8.73 upbm affinity estimate (log intensity, higher = more binding, comparable within an allelic series)"
same,binding signal,NKX2-5 [2],"8.63 upbm affinity estimate (log intensity, higher = more binding, comparable within an allelic series)"
ACACTCTG,binding signal,NKX2-5 [1],"10.6 upbm affinity estimate (log intensity, higher = more binding, comparable within an allelic series)"
same,binding signal,NKX2-5 [2],"10.5 upbm affinity estimate (log intensity, higher = more binding, comparable within an allelic series)"
CTAATTAA,binding signal,HOXD13 [3],"10.8 upbm affinity estimate (log intensity, higher = more binding, comparable within an allelic series)"
same,binding signal,HOXD13 [4],"11.8 upbm affinity estimate (log intensity, higher = more binding, comparable within an allelic series)"
same,binding signal,HOXD13 [5],"11.6 upbm affinity estimate (log intensity, higher = more binding, comparable within an allelic series)"
GCCGGCAA,binding signal,NKX2-5 [1],"9.18 upbm affinity estimate (log intensity, higher = more binding, comparable within an allelic series)"
same,binding signal,NKX2-5 [2],"8.86 upbm affinity estimate (log intensity, higher = more binding, comparable within an allelic series)"
AGTGCCTA,binding signal,NKX2-5 [1],"11.2 upbm affinity estimate (log intensity, higher = more binding, comparable within an allelic series)"
same,binding signal,NKX2-5 [2],"11.1 upbm affinity estimate (log intensity, higher = more binding, comparable within an allelic series)"
AACGTGGG,binding signal,NKX2-5 [1],"8.65 upbm affinity estimate (log intensity, higher = more binding, comparable within an allelic series)"
same,binding signal,NKX2-5 [2],"8.69 upbm affinity estimate (log intensity, higher = more binding, comparable within an allelic series)"
ATTAATTA,binding signal,HOXD13 [3],"10.8 upbm affinity estimate (log intensity, higher = more binding, comparable within an allelic series)"
same,binding signal,HOXD13 [4],"11.8 upbm affinity estimate (log intensity, higher = more binding, comparable within an allelic series)"
same,binding signal,HOXD13 [5],"11.6 upbm affinity estimate (log intensity, higher = more binding, comparable within an allelic series)"
GGCAAGCC,binding signal,NKX2-5 [1],"8.94 upbm affinity estimate (log intensity, higher = more binding, comparable within an allelic series)"
same,binding signal,NKX2-5 [2],"8.92 upbm affinity estimate (log intensity, higher = more binding, comparable within an allelic series)"
TAATTATA,binding signal,HOXD13 [3],"10.7 upbm affinity estimate (log intensity, higher = more binding, comparable within an allelic series)"
TCTGCAGA,binding signal,NKX2-5 [1],"9.09 upbm affinity estimate (log intensity, higher = more binding, comparable within an allelic series)"
same,binding signal,NKX2-5 [2],"9.04 upbm affinity estimate (log intensity, higher = more binding, comparable within an allelic series)"
ACCACTCT,binding signal,NKX2-5 [1],"11.3 upbm affinity estimate (log intensity, higher = more binding, comparable within an allelic series)"
same,binding signal,NKX2-5 [2],"11.2 upbm affinity estimate (log intensity, higher = more binding, comparable within an allelic series)"
GCAGACCA,binding signal,NKX2-5 [1],"9.14 upbm affinity estimate (log intensity, higher = more binding, comparable within an allelic series)"
same,binding signal,NKX2-5 [2],"9.12 upbm affinity estimate (log intensity, higher = more binding, comparable within an allelic series)"
CACGTCCC,binding signal,NKX2-5 [1],"8.94 upbm affinity estimate (log intensity, higher = more binding, comparable within an allelic series)"
same,binding signal,NKX2-5 [2],"8.96 upbm affinity estimate (log intensity, higher = more binding, comparable within an allelic series)"
AATTAATA,binding signal,HOXD13 [3],"10.9 upbm affinity estimate (log intensity, higher = more binding, comparable within an allelic series)"
same,binding signal,HOXD13 [4],"11.7 upbm affinity estimate (log intensity, higher = more binding, comparable within an allelic series)"
same,binding signal,HOXD13 [5],"11.7 upbm affinity estimate (log intensity, higher = more binding, comparable within an allelic series)"
GTTAATTA,binding signal,HOXD13 [3],"10.7 upbm affinity estimate (log intensity, higher = more binding, comparable within an allelic series)"
same,binding signal,HOXD13 [5],"11.6 upbm affinity estimate (log intensity, higher = more binding, comparable within an allelic series)"
ATTAATGA,binding signal,HOXD13 [3],"10.7 upbm affinity estimate (log intensity, higher = more binding, comparable within an allelic series)"
same,binding signal,HOXD13 [4],"11.9 upbm affinity estimate (log intensity, higher = more binding, comparable within an allelic series)"
same,binding signal,HOXD13 [5],"11.7 upbm affinity estimate (log intensity, higher = more binding, comparable within an allelic series)"
CCTGGCAG,binding signal,NKX2-5 [1],"8.78 upbm affinity estimate (log intensity, higher = more binding, comparable within an allelic series)"
same,binding signal,NKX2-5 [2],"8.78 upbm affinity estimate (log intensity, higher = more binding, comparable within an allelic series)"
TGCGCGCA,binding signal,NKX2-5 [1],"9.19 upbm affinity estimate (log intensity, higher = more binding, comparable within an allelic series)"
same,binding signal,NKX2-5 [2],"9.1 upbm affinity estimate (log intensity, higher = more binding, comparable within an allelic series)"
GCTAATTA,binding signal,NKX3-2 [6],"11.7 upbm affinity estimate (log intensity, higher = more binding, comparable within an allelic series)"
same,binding signal,NKX3-2 [7],"11.7 upbm affinity estimate (log intensity, higher = more binding, comparable within an allelic series)"
CAATACTC,binding signal,NKX2-5 [1],"10.2 upbm affinity estimate (log intensity, higher = more binding, comparable within an allelic series)"
same,binding signal,NKX2-5 [2],"10.2 upbm affinity estimate (log intensity, higher = more binding, comparable within an allelic series)"
CCCTGGGC,binding signal,NKX2-5 [1],"8.86 upbm affinity estimate (log intensity, higher = more binding, comparable within an allelic series)"
same,binding signal,NKX2-5 [2],"8.96 upbm affinity estimate (log intensity, higher = more binding, comparable within an allelic series)"
GGTAATTA,binding signal,NKX3-2 [6],"11.7 upbm affinity estimate (log intensity, higher = more binding, comparable within an allelic series)"
same,binding signal,NKX3-2 [7],"11.7 upbm affinity estimate (log intensity, higher = more binding, comparable within an allelic series)"
GCAACGCA,binding signal,NKX2-5 [1],"9.03 upbm affinity estimate (log intensity, higher = more binding, comparable within an allelic series)"
same,binding signal,NKX2-5 [2],"8.99 upbm affinity estimate (log intensity, higher = more binding, comparable within an allelic series)"
TAATTAAA,binding signal,HOXD13 [3],"10.8 upbm affinity estimate (log intensity, higher = more binding, comparable within an allelic series)"
same,binding signal,HOXD13 [4],"11.8 upbm affinity estimate (log intensity, higher = more binding, comparable within an allelic series)"
same,binding signal,HOXD13 [5],"11.7 upbm affinity estimate (log intensity, higher = more binding, comparable within an allelic series)"
